Laboratory results taken from PubChem BioAssay (Tox21).
Results filed as inconclusive are left out. A call without a number means that no potency is given here. Activity calls are given as the source filed them. The call rests on the fitted dose curve.

test: p53 small molecule agonists, cell-based qHTS assay with rat liver microsomes: qHTS cell viability counter screen (AID 1963580); conditions: p53RE-bla HCT-116 + rat microsomes, ATP viability, 16 h; series mostly up to 66 µM; further: nearly all actives have a fitted effect of over 45% in size
Text: National Center for Advancing Translational Sciences [NCATS]
Division of Preclinical Innovation [DPI]
U.S. Environmental Protection Agency [EPA]
National Institutes of Environmental Health Sciences [NIEHS]
National Toxicology Program [NTP]
U.S. Food and Drug Administration [FDA]
p53, a tumor suppressor protein, is activated following cellular insult, including DNA damage and other cellular stresses. The activation of p53 regulates cell fate by inducing DNA repair, cell cycle arrest, apoptosis, or cellular senescence. The activation of p53, therefore, is a good indicator of DNA damage and other cellular stresses. The CellSensor p53RE-bla HCT-116 cell line contains a stably integrated beta-lactamase reporter gene under control of the p53 response elements. The activation of the reporter gene under culture conditions can be detected by fluorescence intensity. This cell line was used to screen the Tox21 10K compound library in the condition of presence of rat liver microsomes and to identify agonists that activate the p53 signaling pathway after in vitro metabolic activation (Ooka et al., Archive of Toxicology 96:1975-1987, 2022). The cytotoxicity of the Tox21 compound library against the p53 RE-bla HCT-116 cell line was tested in parallel by measuring the intra cellular ATP content in the same wells.
Tox21 Assay Protocol Summary:
The p53RE-bla cells were dispensed at 4,000cells/3ul/well in 1536-well black-clear bottom plates. After the assay plates were incubated at 37 C, 5% CO2 incubator for 5 hours, 23 nL of compounds dissolved in DMSO, positive controls or DMSO only was transferred to the assay plate. Following compound addition, 3 uL of rat liver microsomes (Molecular Toxicology, Boone, NC) at final concentration of 0.5 mg/mL and 1uL of B-Nicotinamide adenine dinucleotide 2'-phosphate (NADPH) at final concentration of 0.5 mg/mL were transferred to the assay plate. The plates were incubated at 37 C for 16 hours. 1 uL of LiveBLAzer detection mixture was added to each well and the plates were incubated at room temperature in the dark for 2 h. Fluorescence intensity at 460 and 530 nm emission and 405 nm excitation were measured by an Envision plate reader. For cell viability readout that measures cytotoxicity, 4 ul/well of CellTiter-Glo reagent was added into the assay plates using a Flying Reagent Dispenser. After 30 min incubation at room temperature, the luminescence intensity in the plates was measured using a ViewLux plate reader.
Potency means the concentration at half of the fitted maximal effect.

SMILES	Potency	activity change, negative = cytotoxicity
CCCCCCCCn1sc(Cl)c(Cl)c1=O	36.3 µM (active)	–
CN(C)c1ccc(SC#N)cc1	inactive	–
C/C=C/C=N/NC(=O)c1ccncc1	inactive	–
O=[N+]([O-])c1ccc(NCCO)c(OCCO)c1	inactive	–
CCCCN(CCCC)CCC(O)c1cc2c(Cl)cc(Cl)cc2c2cc(C(F)(F)F)ccc12 (stereo not given)	inactive	–
Cc1c(-c2cccnc2)c2ccccc2n1CCCCC(=O)O	inactive	–
Oc1cc2ccccc2c2ccccc12	6.46 µM (active)	–
O=C(Cl)c1c(Cl)cccc1Cl	inactive	–
COc1ccccc1N1CCN(CC(O)COc2cccc3ccccc23)CC1 (stereo not given)	inactive	–
CC(=O)Nc1ccc(OCCOCCOc2ccc(NC(C)=O)cc2)cc1	inactive	–
COCCOC[C@H](CC1(C(=O)NC2CCC(C(=O)O)CC2)CCCC1)C(=O)Oc1ccc2c(c1)CCC2 (stereo not given in full)	inactive	–
CC(Cc1ccccc1)(NC(=O)CN)c1ccccc1 (stereo not given)	inactive	–
N[C@@H](CCC(=O)O)C(=O)O	inactive	–
C=CC(=O)OCC1CC2CC1C1CCC(COC(=O)C=C)C21 (stereo not given)	inactive	–
C=C(C)C(=O)OCCOCCOCCOCCOC(=O)C(=C)C	inactive	–
CC[C@]12CCCN3CCc4c(n(c5ccccc45)C(=O)C1)[C@@H]32	inactive	–
CCCCCCCCCCCCCCCBr	inactive	–
C/C=C1\[C@H]2C=C(C)C[C@]1(N)c1ccc(=O)[nH]c1C2	inactive	–
CC(=O)O[Si](C)(OC(C)=O)OC(C)=O	inactive	–
CC(=O)OC(C)OC(C)=O	inactive	–

SMILES	Potency	activity change, negative = cytotoxicity
CCCCCCCC/C=C/CCCOC(C)=O	inactive	–
C=CCCCCCC	inactive	–
CSc1c(Cl)c(Cl)c(Cl)c(Cl)c1Cl	inactive	–
CCOC(=O)CC(C)C	inactive	–
CCc1oc2ccccc2c1C(=O)c1cc(Br)c(O)c(Br)c1	inactive	–
CCOc1ccc(NC(C)=O)cc1N	inactive	–
Nc1c(Cl)cc(Cl)cc1[N+](=O)[O-]	inactive	–
COc1cc(C)cc(O)c1	inactive	–
N/C(=N\N=C\c1ccc(Cl)cc1)N/N=C/c1ccc(Cl)cc1	inactive	–
CCOc1ccc(O)cc1	inactive	–
O=C(/C=C/c1ccc(O)c(O)c1)O[C@@H](C(=O)O)[C@@H](OC(=O)/C=C/c1ccc(O)c(O)c1)C(=O)O	inactive	–
C=CC(=O)OCCCCCCOC(=O)C=C	inactive	–
NC(Cc1ccc(F)cc1)C(=O)O (stereo not given)	–	9.8% [at 5.99 µM] (inactive)
CC(=O)OCC(=O)[C@@]1(O)[C@H](OC(C)=O)C[C@H]2[C@@H]3CCC4=CC(=O)C=C[C@]4(C)[C@@]3(F)[C@@H](O)C[C@@]21C	inactive	–
CNCc1ccc(NC(=O)c2c[nH]c3c2C(=O)CCC3)cc1	inactive	–
C=Cc1ccc(C=C)cc1	inactive	–
COc1ccc(C(=O)/C(Br)=C\C(=O)O)cc1	inactive	–
Cc1[nH]cnc1C[C@H]1CCc2c(C)c3ccccc3n2C1=O	inactive	–
CCC(C)(C)c1ccc(CC(C)CN2C[C@@H](C)O[C@@H](C)C2)cc1 (stereo not given in full)	inactive	–
C=CCOC(=O)CCC1CCCCC1	inactive	–
